The test system of the experiment is MIWI (PIWIL1) piRISC loaded with L1MC piRNA (30 nt). The experiment in a line: pre-steady-state target cleavage rate (min^-1); MIWI and MILI are mouse PIWI proteins and EfPiwi is from a freshwater sponge; tags in brackets are library labels; higher = faster piRNA-guided slicing of the target. The conditions noted are these: guide: L1MC piRNA 5'p-UAACUAAAUACUAUGCAAGCUGUAGGUCCU
The method, then:
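Cleave-'n-Seq: a library of target RNAs (target site embedded in constant flanks, ACAGCATTCCGCGTTAGTGATATCCG... 5' flank; DNA-blocked outside the site) at 0.1 nM was incubated with 1 nM active mouse MILI or MIWI piRISC (synthetic 5'-monophosphorylated piRNA guide) with or without 500 nM mouse GTSF1 at 33 °C for 1 min to 16 h. Uncleaved targets were sequenced and normalised to non-target controls, and the pooled three trials were fitted to a burst-and-steady-state model to give the pre-steady-state cleavage rate (min^-1; k3 is constrained to at most 1e-4). Sequence is the target site only; target names encode pairing extent (gX:gY) and contiguous / 1-mismatch / 2-mismatch / bulge geometry. Fits with R² ≤ 0 are excluded.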

Setting [1] is: auxiliary factor: 500 nM mouse GTSF1.
The mark [2] stands for this setting: auxiliary factor: none (no GTSF1).

± gives the standard deviation. Whole data set: some 8,200 sequences, median “pre-steady-state target cleavage rate” near 0.024, cut for the highest 2% near 1.3. For the sample, the highest values were picked, then their nearest neighbours and some sequences at random. A value given as a limit tells only on which side of the number the result lay.

On to UCCUGGAUGAGCUUGCUUAGUAUAUAGUUA, for which the “pre-steady-state target cleavage rate” value under setting [1] worked out at 0.0747 ± 0.013 and the “pre-steady-state target cleavage rate” value under setting [2] was found to be 0.0101 ± 0.0035.

With UCCUGCUACGAGCUUGCAUAGUAUUUAGUUA, the “pre-steady-state target cleavage rate” value runs as follows: under setting [1], 0.717 ± 0.073; under setting [2], 0.0315 ± 0.0066.

For the sequence UGGUGGUACAGCUUGCAUAGUAUUUAGUUA, the “pre-steady-state target cleavage rate” value by setting is: under setting [1], 1.3 ± 0.046; under setting [2], 0.0711 ± 0.012.

In the case of ACCUCCUACAGCUUGCAUAGUAUUUAGUUA, the “pre-steady-state target cleavage rate” value reads like this: under setting [1], 1.35 ± 0.052; under setting [2], 0.0784 ± 0.012.

Turning to AGCACCUACAGCUUGCUUAGUAUUUAGUUA, the “pre-steady-state target cleavage rate” value was found to be 0.978 ± 0.079 under setting [1] and 0.0389 ± 0.0089 under setting [2].

Take UCGACCUACAGCUUGCAUAGUUAAUUCAAA: the “pre-steady-state target cleavage rate” value under setting [1] came to 0.538 ± 0.15.

Turning to AGGACCUACAGCUUGGAUAGUAUAUAGUUA, the “pre-steady-state target cleavage rate” value is 0.736 ± 0.053 under setting [1] and 0.0336 ± 0.0076 under setting [2].

Take UCCUGCUACAGCUUGCUUAGUAUUUUCAAA: the “pre-steady-state target cleavage rate” value under setting [1] came to 0.11 ± 0.028.

Turning to UGGACCAACAGCUUCCAUAGUAUUUAGUUA, the “pre-steady-state target cleavage rate” value by setting is: under setting [1], 0.0364 ± 0.0068; under setting [2], 0.00383 ± 0.0016.

AGGACCUAGUCCUUGCAUAGUAUUUACAAA: the “pre-steady-state target cleavage rate” value is, setting by setting: under setting [1], 0.256 ± 0.046; under setting [2], 0.00328 ± 0.0019.

Regarding UCGACGUACAGCUUCCAUAGUAUUUAGUUA, the “pre-steady-state target cleavage rate” value reads like this: under setting [1], 0.0527 ± 0.011; under setting [2], 0.00418 ± 0.0013.

As to AGGACCUACAGCUUGCAUAGUAUUUAGUGA, the “pre-steady-state target cleavage rate” value came out at 1.01 ± 0.085 under setting [1] and 0.0934 ± 0.018 under setting [2].

In the case of ACGACCUACAGCAUGCAUAGUAUUUAGUUA, the “pre-steady-state target cleavage rate” value worked out at 1.43 ± 0.053 under setting [1] and 0.082 ± 0.021 under setting [2].

Consider AGGACCUUACAGCUUGCAUAGUAUUUAGUUA, for which the “pre-steady-state target cleavage rate” value under setting [1] came out at 1.33 ± 0.06 and the “pre-steady-state target cleavage rate” value under setting [2] worked out at 0.0925 ± 0.016.

On to UGGACCUACUGCUUGCAAAGUAUUUAGUUA, for which the “pre-steady-state target cleavage rate” value reads like this: under setting [1], 1.23 ± 0.059; under setting [2], 0.0383 ± 0.0078.

In the case of “UCCUGGAUGUCGAUGCAUAGUAUUUAGUUA [g2:g17:cont:t1A]”, the “pre-steady-state target cleavage rate” value under setting [1] was found to be 0.0169 ± 0.005.

With UCCUGGUACAGGAAGCAUAGUAUUUAGUAA, under setting [1], the “pre-steady-state target cleavage rate” value stood at 0.0592 ± 0.011.

For UCCUGGAUCAGCUUGCAUAGUAUUAUGUAA, the “pre-steady-state target cleavage rate” value by setting is: under setting [1], 0.0189 ± 0.0065; under setting [2], 0.00377 ± 0.0026.

In the case of UCGACCUACUCGUUGCAUAGUAUUUACAAA, the “pre-steady-state target cleavage rate” value under setting [1] was found to be 0.165 ± 0.025.

As for UCGACCUACAGCUUGAUAGUAUUUAGUUA, the “pre-steady-state target cleavage rate” value came out at 1.08 ± 0.067 under setting [1] and 0.00731 ± 0.0024 under setting [2].

Regarding UGGACCAACUGCUUGCAUAGUAUUUAGUUA, the “pre-steady-state target cleavage rate” value by setting is: under setting [1], 1.27 ± 0.055; under setting [2], 0.0655 ± 0.011.

For the sequence UCCACGUACAGCUUGCAUAGAAUUUAGUUA, the “pre-steady-state target cleavage rate” value by setting is: under setting [1], 0.412 ± 0.022; under setting [2], 0.0297 ± 0.0084.

On to UCGACCUACAUCUUGCAUAGUAUUUAGUUA, for which the “pre-steady-state target cleavage rate” value runs as follows: under setting [1], 1.61 ± 0.043; under setting [2], 0.077 ± 0.014.

UCCUGGAUGUGCUUGCAUAGUAAUUAGUUA: the “pre-steady-state target cleavage rate” value by setting is: under setting [1], 0.0816 ± 0.011; under setting [2], 0.0162 ± 0.0045.

In the case of AGCUGCUACAGCUUGCAUAGUAUUUAGUUA, the “pre-steady-state target cleavage rate” value was found to be 1.49 ± 0.07 under setting [1] and 0.0697 ± 0.012 under setting [2].

For UCCUGGAUGUGCAUGCAUUGUAUUUAGUUA, the “pre-steady-state target cleavage rate” value under setting [1] is 0.00495 ± 0.0033.

As for AGGACCUAGAGCUUGCAUAGUAUUUUCAAA, under setting [1], the “pre-steady-state target cleavage rate” value stood at 0.0396 ± 0.013.

For the sequence UCCUGGAUGUGCUUUGCAUAGUAUUUAGUUA, the “pre-steady-state target cleavage rate” value by setting is: under setting [1], 0.251 ± 0.022; under setting [2], 0.0142 ± 0.0043.

With UGGACCUACAGUUGCAUAGUAUUUAGUUA, the “pre-steady-state target cleavage rate” value by setting is: under setting [1], 1.06 ± 0.094; under setting [2], 0.00944 ± 0.0032.

Regarding UCCUGCUACAACUUGCAUAGUAUUUAGUUA, the “pre-steady-state target cleavage rate” value is 0.679 ± 0.044 under setting [1] and 0.0522 ± 0.0072 under setting [2].

Consider UCCUGGAUGUCGAUGCAUAGUAUUUUGUUA, for which the “pre-steady-state target cleavage rate” value under setting [1] turned out to be 0.00674 ± 0.0031.

With UGGACGUACAGCUUGCAUUGUAUUUAGUUA, the “pre-steady-state target cleavage rate” value is, setting by setting: under setting [1], 0.79 ± 0.05; under setting [2], 0.0432 ± 0.01.

With AGGACCUAAGCUUGCAUAGUAUUUAGUUA, the “pre-steady-state target cleavage rate” value reads like this: under setting [1], 1.05 ± 0.071; under setting [2], 0.0685 ± 0.013.

Regarding AGGACGAUCAGCUUGCAUAGUAUUUAGAAA, the “pre-steady-state target cleavage rate” value is, setting by setting: under setting [1], 0.384 ± 0.061; under setting [2], 0.0104 ± 0.0037.

On to UCCUCCUACAGGAUGCAUAGUAUUUACAAA, for which, under setting [1], the “pre-steady-state target cleavage rate” value is 0.253 ± 0.041.

Take UGCAGCUACAGCUUGCAUAGUAUUUAGUUA: the “pre-steady-state target cleavage rate” value amounted to 1.21 ± 0.081 under setting [1] and 0.0733 ± 0.013 under setting [2].

With UCGUCCUUCAGCUUGCAUAGUAUUUAGUUA, the “pre-steady-state target cleavage rate” value reads like this: under setting [1], 1.41 ± 0.038; under setting [2], 0.0596 ± 0.01.

Take UCCUGCUACAGCUUGCAUAUUAUUUAGUUA: the “pre-steady-state target cleavage rate” value was found to be 1.31 ± 0.066 under setting [1] and 0.0449 ± 0.0088 under setting [2].

As for UCCACCUACAGCUUGUAUAGUAUUUAGUUA, the “pre-steady-state target cleavage rate” value runs as follows: under setting [1], 1.18 ± 0.048; under setting [2], 0.0524 ± 0.0091.

On to UCGACCACAGCUUGCAUAGUAUUUAGUUA, for which the “pre-steady-state target cleavage rate” value under setting [1] is 1.22 ± 0.051 and the “pre-steady-state target cleavage rate” value under setting [2] was 0.0643 ± 0.011.

UCGACCUACAGCUUGCAAAGUAUUUAGUAA: the “pre-steady-state target cleavage rate” value reads like this: under setting [1], 0.99 ± 0.053; under setting [2], 0.0245 ± 0.0048.

For the sequence UCCUGCUACUGCUUGGAUAGUAUUUAGUUA, the “pre-steady-state target cleavage rate” value is, setting by setting: under setting [1], 0.969 ± 0.077; under setting [2], 0.0353 ± 0.0055.

On to UCGACCUACAGCUUGCAAAGUAUUUAGUUA, for which the “pre-steady-state target cleavage rate” value is, setting by setting: under setting [1], 1.47 ± 0.056; under setting [2], 0.0377 ± 0.0085.

Consider UCCACCAACAGCUUGCAUAGUAUUUAGUAA, for which the “pre-steady-state target cleavage rate” value was 0.644 ± 0.039 under setting [1] and 0.0342 ± 0.0071 under setting [2].

As to UCCUCCAACAGCUUGCAAAGUAUUUAGUUA, the “pre-steady-state target cleavage rate” value was 1.16 ± 0.043 under setting [1] and 0.0397 ± 0.0099 under setting [2].

On to AGGUCGUACAGCUUGCAUAGUAUUUAGUUA, for which the “pre-steady-state target cleavage rate” value came out at 1.44 ± 0.065 under setting [1] and 0.0817 ± 0.012 under setting [2].

With AGCACCUACACCUUGCAUAGUAUUUAGUUA, the “pre-steady-state target cleavage rate” value runs as follows: under setting [1], 0.739 ± 0.074; under setting [2], 0.0408 ± 0.0062.

In the case of UGGACCUACUGCUUGGAUAGUAUUUAGUUA, the “pre-steady-state target cleavage rate” value by setting is: under setting [1], 1.65 ± 0.072; under setting [2], 0.0542 ± 0.0088.

Turning to AGGACCUACUGCUUGCAUUGUAUUUAGUUA, the “pre-steady-state target cleavage rate” value by setting is: under setting [1], 0.892 ± 0.03; under setting [2], 0.0384 ± 0.008.

As for UCCUGCUACAGCUUGCAUAGUAUAUACUUA, the “pre-steady-state target cleavage rate” value came to 0.111 ± 0.017 under setting [1] and 0.00755 ± 0.0036 under setting [2].

For UCGACCUACUGCAUGCAUAGUAUUUAGUUA, the “pre-steady-state target cleavage rate” value worked out at 1.33 ± 0.056 under setting [1] and 0.0324 ± 0.0055 under setting [2].

With UCCUGGAUCAGCCUGCAUAGUAUUUAGUUA, the “pre-steady-state target cleavage rate” value by setting is: under setting [1], 1.02 ± 0.045; under setting [2], 0.0431 ± 0.008.

Regarding UGGACAUACAGCUUGCAUAGUAUUUAGUUA, the “pre-steady-state target cleavage rate” value runs as follows: under setting [1], 1.23 ± 0.05; under setting [2], 0.0916 ± 0.014.

Turning to UCCACCUACAGCUUGCAUAGUAUUUCAGUUA, the “pre-steady-state target cleavage rate” value under setting [1] worked out at 0.691 ± 0.081 and the “pre-steady-state target cleavage rate” value under setting [2] amounted to 0.0139 ± 0.0037.

As to UCCACCUACAGCUUGCAUAGUAUUUGGUUA, the “pre-steady-state target cleavage rate” value under setting [1] amounted to 0.555 ± 0.038 and the “pre-steady-state target cleavage rate” value under setting [2] came to 0.0358 ± 0.0079.

For UCCUGGAUGUCGAACGAUAGUAUUUAGUUUA, the “pre-steady-state target cleavage rate” value under setting [1] was below 0.0001.

Regarding UCGACCUACACCUUGCAUAGUAUUUACUUA, the “pre-steady-state target cleavage rate” value was determined as 0.254 ± 0.034 under setting [1] and 0.0244 ± 0.0036 under setting [2].

Turning to UGGACCUACUGCUUGCUUAGUAUUUAGUUA, the “pre-steady-state target cleavage rate” value amounted to 1.4 ± 0.081 under setting [1] and 0.0402 ± 0.0083 under setting [2].

Consider AGCACCUACAGCUUGCAUAGUAUUUAGUUA, for which the “pre-steady-state target cleavage rate” value was 1.19 ± 0.16 under setting [1] and 0.246 ± 0.073 under setting [2].

For the sequence UCGACCUACUGCUUGCUUAGUAUUUAGUUA, the “pre-steady-state target cleavage rate” value by setting is: under setting [1], 1.52 ± 0.061; under setting [2], 0.031 ± 0.0067.

For UCCACCGACAGCUUGCAUAGUAUUUAGUUA, the “pre-steady-state target cleavage rate” value under setting [1] is 1.04 ± 0.043 and the “pre-steady-state target cleavage rate” value under setting [2] is 0.0616 ± 0.011.

For UCCUGGAUGUGCUUGGAUAGUAUUAAGUUA, the “pre-steady-state target cleavage rate” value reads like this: under setting [1], 0.0897 ± 0.022; under setting [2], 0.00634 ± 0.0041.

These data come from the supplement of paper PMC10338343.
